PNC inhibitor – perinucleolar compartment assembly inhibition; PC3M PTB-GFP, PNC prevalence imaging, 16 h; active compounds read low; activity change (PNC), negative = inhibition, % at 10 µM; hit rate 3.1% among 140,000;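 active means readout at or below -70, meaning at least 70% loss of cells showing the perinucleolar compartment, a nuclear body marking cancer cells; inconclusive means readout between -30 and a set limit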
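Read-out is percentage of cells bearing a perinucleolar compartment, from automated 20x imaging of fixed, Hoechst-stained PC3M PTB-GFP cells. Cells were seeded 4 h, then exposed 16 h to compound (23 nl of library stock) in duplicate plates.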
HTT aggregate – inhibitors of mutant huntingtin aggregate formation in PC12 cells. PC12 HttQ103-GFP aggregates, Acumen cytometry, 40 h. Potency, µM (highest dose often 46.1 µM), actives largely listed as inhibitors. hit rate 1.1% among 220,000. AID 1688; further: nearly all actives have a fitted effect of over 60% in size
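PC12 cells stably carrying ecdysone-inducible HTT exon 1 Q103–GFP were induced with tebufenozide (100 nM final) and treated with library compounds in titration. GFP aggregates in lysates were counted by laser scanning cytometry.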
HTT ATP protect – protects HTT-Q103 PC12 cells, measured by ATP. PC12 HTT-Q103 induced, cytoprotection, ATP luminescence, 40 h. Potency, µM (top dose mostly 56.4 µM), usual class: activators. hit rate 0.14% among 230,000. AID 1471; further: nearly all actives have a fitted effect of over 45% in size
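PC12 cells stably carrying ecdysone-inducible Htt exon 1 (Q103)–GFP were induced with 100 nM tebufenozide (final) alongside library compounds in a dose series. Cytoprotection was scored as retained ATP by ATPlite luminescence.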
Of the large screens only hits and unclear results are named; the others gave an inactive call. Many of the other results were omitted from the sample, so hits are more common in it than they were. Unless noted, the call rests on the fitted dose curve; in most records, active means well fitted curve in the direction sought with a large enough effect; inconclusive means small, poorly fitted or top-dose-only effect, or another doubt; inactive means no such curve, though single readings can be large; an effect the other way counts as inactive or inconclusive.

CC(=O)Nc1ccc(C(=O)Nc2cccc(-c3cnc4ccccc4n3)c2)cc1	none (no result: PNC inhibitor)
CCC(=O)NC(c1ccc(C)cc1)c1cc([N+](=O)[O-])c2cccnc2c1O (centres undefined)	PNC inhibitor inconclusive, HTT aggregate 7.9µM
CC(C)OC(=O)Nc1ccc(-c2ccc(NC(=O)OC(C)C)cc2Cl)c(Cl)c1	none (no result: PNC inhibitor)
Cc1cccc(N=Nc2c(C)nn(-c3ccccc3)c2N)c1C	PNC inhibitor -134
O=C(Nc1ccc(Cl)c(Cl)c1)OCc1cnc(Cl)s1	none
O=C(/C=C/c1ccccn1)c1cc(Cl)cc(Cl)c1O	none (no result: PNC inhibitor)
CCC(=O)N1CCc2cc(Br)cc(S(=O)(=O)CCC(=O)NCc3ccco3)c21	PNC inhibitor -119
CCCSC1=N/C(=C\c2ccc3c(c2)OCO3)C(=O)S1	none
CCOC(=O)c1c(C)[nH]c(C(=O)OCC(=O)Nc2cc(C)ccc2OC)c1C	none
CC(C)Oc1ccccc1C1CC(=O)Nc2cc3c(cc21)OCCO3 (centres undefined)	PNC inhibitor -96.9
Cn1c(N)c(C(=O)COC(=O)c2ccc(Cl)nc2)c(=O)n(C)c1=O	HTT ATP protect 3.2µM (no result: PNC inhibitor)
O=C(O)C1CCCN1c1ncccn1 (centres undefined)	none
CC(/C=N/N1CCN(c2ccc(C)cc2)CC1)=C\c1ccccc1	PNC inhibitor inconclusive
CCN(CC)S(=O)(=O)c1ccc(F)c(C(=O)NCCC(C)C)c1	PNC inhibitor -100.0, HTT aggregate inconclusive (no result: HTT ATP protect)
CCN(CC)S(=O)(=O)c1ccc(Cl)c(C(=O)NC)c1	none
Cc1cccc(NC(=O)COC(=O)c2cc(C)oc2C)c1	HTT aggregate 13µM (no result: PNC inhibitor)
COc1cccc(CS(=O)(=O)c2nnnn2C2CCCCC2)c1	none (no result: PNC inhibitor, HTT aggregate)
CCOC(=O)c1c(O)c2ccccc2n(C)c1=O	none (no result: PNC inhibitor)
CCc1ccc2nc(SCC(=O)N3CC(=O)Nc4ccccc43)c(C#N)cc2c1	PNC inhibitor inconclusive
CC(=O)Nc1ccc(N=Nc2ccccc2)cc1	none
CCC(C(=O)NC(C)CCc1ccccc1)n1nc(C)n2c(cc3occc32)c1=O (centres undefined)	PNC inhibitor inconclusive
Cc1nc2nc(SCC(=O)C(C)(C)C)[nH]c2cc1Br	none
COc1ccc(Cn2nnnc2C(c2ccncc2)N2CCOCC2)cc1 (centres undefined)	PNC inhibitor -99.5
Cc1cc(C(=O)OCc2nnc(-c3ccccc3)o2)c(C)n1-c1ccccc1	HTT aggregate 11.2µM
COc1ccc(N2C(=O)NC3CC2(C)Oc2ccc(Cl)cc23)cc1OC (centres undefined)	none
CC1CCCN(c2nc3c(c(=O)n(C)c(=O)n3C)n2CCSc2nc3ccccc3s2)C1 (centres undefined)	HTT aggregate inconclusive
CC1(CCc2ccccc2)NC(=S)N(c2ccc(Cl)cc2)N1 (centres undefined)	none
CCNC(=O)C1Cc2ccccc2CN1S(=O)(=O)c1ccc(F)cc1 (centres undefined)	none (no result: PNC inhibitor)
COc1ccc(CC(=O)N/N=C/c2c(C)n(C)c3ccccc23)cc1OC	none (no result: PNC inhibitor)
CCOC(=O)/C=C/c1nc(C(=O)OCC)c(C)c(=O)[nH]1	none (no result: PNC inhibitor)
C[C@@]12CCC=C[C@H]1[C@H](c1ccoc1)N(Cc1ccccc1)C2=O	none (no result: PNC inhibitor)
COc1cccc(-c2cncnc2NCCc2c[nH]c3ccc(OC)cc23)c1	HTT ATP protect 3.16µM (no result: PNC inhibitor, HTT aggregate)
COCCCN=C1NN=C(c2cc(C)n(Cc3ccco3)c2C)CS1	PNC inhibitor -108
Cc1cccc(-n2c(SCC(=O)Nc3nnc(C)s3)nnc2-c2ccoc2C)c1	none
Cc1[nH]nc2c1C(c1ccc(F)cc1)C1=C(CC(C)(C)CC1=O)N2 (centres undefined)	none
Cc1cccc(NC2=C(NCCO)C(=O)c3ccccc3C2=O)c1	none
Cc1[nH]n(-c2ccccc2)c(=O)c1N=Nc1nccs1	HTT aggregate 11µM
C/C(CC(=O)Nc1ccc(OCc2ccccc2)cc1)=N\NC(=O)C(=O)Nc1cccc(C)c1	PNC inhibitor inconclusive
CC1(C)CC(C)(O)N(Cc2ccccc2)C(=S)N1 (centres undefined)	none
Cc1cc(NC(=O)Cn2cnc3c2c(=O)n(C)c(=O)n3C)n(-c2ccccc2)n1	PNC inhibitor inconclusive
CCc1ccc(OCC(=O)Nc2ccc(CN3CCCCC3)cc2)cc1	none (no result: HTT ATP protect)
CC1CCCCN1C(=O)c1cccc(NC(=O)c2ccccc2)c1 (centres undefined)	none (no result: PNC inhibitor)
COc1ccc(C(=O)/C(C#N)=N/Nc2ccc([N+](=O)[O-])cc2)cc1	HTT aggregate 1.26µM (no result: PNC inhibitor)
COc1ccc(C(=O)/C(=C\c2sccc2C)c2nc3ccccc3o2)cc1	none (no result: HTT ATP protect)
CN1CCN(CC(O)COc2ccc(C34CC5CC(CC(C5)C3)C4)cc2)CC1 (centres undefined)	HTT aggregate inconclusive (no result: PNC inhibitor)
Cc1[nH]c(=O)[nH]c(=O)c1/C=N/NC(=O)[C@H](C)NC(=O)OC(C)(C)C	PNC inhibitor -106
CCCc1ccc(C(=O)CCC(=O)O)cc1	PNC inhibitor -96
C/C=C/COc1nc2c(c(=O)n(C)c(=O)n2C)n1C	PNC inhibitor -100
Cn1cccc1Cc1nnc(SCC(=O)N2CCCC2)n1CCc1ccccc1	none
O=c1oc(-c2cccs2)nc2ccc(Br)cc12	none
Cc1c(C(=O)NCc2ccc3c(c2)OCO3)oc2ccc(S(=O)(=O)N3CCCCCC3)cc12	PNC inhibitor inconclusive
CCn1c(SCC(=O)NCC(=O)Nc2ccc(F)cc2)nnc1-c1cccs1	PNC inhibitor -86
Cc1cc(C(=O)O)sc1C(N)C(=O)O (centres undefined)	none (no result: PNC inhibitor, HTT aggregate)
Cc1ccc(Oc2nnc(-c3ccccc3)cc2C#N)cc1	none
N#C/C(=C\c1ccc(N2CCOCC2)o1)C(=O)Nc1ccc(O)cc1	none (no result: PNC inhibitor)
O=C(Nc1ccccc1)N(CCCN1CCOCC1)Cc1ccccc1F	PNC inhibitor -109
COC(=O)C1C(c2ccc(OC)cc2)NC(=O)NC1(O)C(F)(F)Cl (centres undefined)	none (no result: PNC inhibitor)
COc1ccc(S(=O)(=O)NC(C)C(=O)Nc2ccccc2F)cc1 (centres undefined)	PNC inhibitor inconclusive
CC(=O)Nc1cccc2c1C(=O)N(c1cccc(OC(C)=O)c1)C2=O	none (no result: PNC inhibitor)
CCn1c(CNC(=O)c2cccs2)nnc1SCC(=O)Nc1ccc(Cl)cc1	none
CC1CCc2c(sc3ncnc(NCCN4CCOCC4)c23)C1 (centres undefined)	none (no result: PNC inhibitor)
COc1ccc(-c2ccc(=O)n(CC(=O)N3CCN(c4ccccc4OC)CC3)n2)cc1	none (no result: PNC inhibitor, HTT aggregate)
Cc1ccc(C)n1-c1ccc(-c2nnc3n2CCCCC3)s1	none
CCN=C1SC(C(=O)Nc2ccccc2)CC(=O)N1CC (centres undefined)	PNC inhibitor -85.4
CCC(=O)N1CCc2cc(Br)cc(S(=O)(=O)N3CCCCCC3)c21	PNC inhibitor -100
Cc1cccc(/C=N\NC(=O)c2ccc(Cl)cc2)c1O	HTT aggregate 0.45µM (no result: PNC inhibitor)
O=C(/C=C/C=C/c1ccccc1)c1ccco1	none (no result: PNC inhibitor)
Cc1ccc(C2C(C#N)=C(N)SC(N)=C2C#N)c(C)c1	none
COc1ccc(OCC(O)CNC(=O)Nc2cc(F)ccc2C)cc1 (centres undefined)	none (no result: PNC inhibitor)
